Results as given in the supplement of paper PMC12645437, “Orthogonal IMiD-Degron Pairs Induce Selective Protein Degradation in Cells” (ACS Chemical Biology, 2025).
Over roughly 8,300 sequences, “log2 fold change of degron read counts, EGFP-low vs EGFP+ sorted cells (limma voom), compound-induced degradation” has its median near -1.1; the highest 2% begin near 3.2. What follows is part of a selection rich in the highest values, with near analogues and random picks from the rest.

T1: CRBN, Q96SW2
T1 chain: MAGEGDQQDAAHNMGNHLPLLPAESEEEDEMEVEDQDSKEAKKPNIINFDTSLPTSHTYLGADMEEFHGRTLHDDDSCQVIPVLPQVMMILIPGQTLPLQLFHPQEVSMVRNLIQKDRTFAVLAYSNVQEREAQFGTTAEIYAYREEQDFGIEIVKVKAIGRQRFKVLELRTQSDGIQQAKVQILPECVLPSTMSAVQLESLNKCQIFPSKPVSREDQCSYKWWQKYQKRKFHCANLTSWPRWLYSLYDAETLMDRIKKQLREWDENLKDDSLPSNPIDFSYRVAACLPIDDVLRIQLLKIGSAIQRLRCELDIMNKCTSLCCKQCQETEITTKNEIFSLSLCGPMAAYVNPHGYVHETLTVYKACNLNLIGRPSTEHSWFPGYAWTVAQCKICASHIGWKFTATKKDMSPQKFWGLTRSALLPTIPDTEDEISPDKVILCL


Molecular target: T1, CRBN, Q96SW2
Assay: log2 fold change of degron read counts, EGFP-low vs EGFP+ sorted cells (limma voom), compound-induced degradation; higher = more compound-induced degradation of the degron-EGFP fusion; degrons are variants of IKZF1/3 zinc finger 2; compound dose not given here
Details: Jurkat, 18 h
Protocol: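 Pooled library of 8380 IKZF3 ZF2 degron mutants (positions 146-167 varied within the IKZF3 130-189 degron; only the varied core is printed, flanks not printed) fused to EGFP with IRES-mCherry, lentivirally expressed in Jurkat cells. mCherry+ cells were treated with one IMiD compound for 18 h (dose not stated) and FACS-sorted into EGFP-low and EGFP+ populations. Degron sequences were counted by NGS, and log2FC (EGFP-low vs EGFP+) was estimated by limma voom over 3 biological replicates.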

[1] = compound: compound 19 (5-tert-butyl-thalidomide)
[2] = compound: compound 22 (5-morpholino-thalidomide)
[3] = compound: compound 33 (diphenyl IMiD analogue)
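Further: pooled lentiviral library of zinc finger degron-EGFP fusions in mCherry-positive Jurkat cells, FACS-sorted after compound exposure, with degron abundance counted by next-generation sequencing.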

Sequence | log2 fold change of degron read counts [1] | log2 fold change of degron read counts [2] | log2 fold change of degron read counts [3] | log2 fold change of degron read counts (compound: thalidomide)
FNCPICGAEFTQKGNLLRHIKL [46F_47N_49P_50I_52G_53A_54E_55F_67L_, Q9UKT9] | 1.92 | 0.348 | 0.475 | 0.897
FECDICGARFTQKGNLLRHIKL [46F_47E_49D_50I_52G_53A_54R_55F_67L_, Q9UKT9] | -0.106 | -1.6 | -0.318 | 1.69
FRCPICGHKFTQKGNLLRHIKL [46F_47R_49P_50I_52G_53H_54K_55F_67L_, Q9UKT9] | -2.46 | -2.78 | -1.61 | -1.55
FSCNQCGRMFTQKGNLLRHIKL [46F_47S_49N_50Q_52G_53R_54M_55F_67L_, Q9UKT9] | -2.45 | -3.15 | -2.32 | -2.79
FHCNQCGHKFTQKGNLLRHIKL [46F_47H_49N_50Q_52G_53H_54K_55F_67L_, Q9UKT9] | -2.56 | -3.05 | -2.84 | -2.45
FDCPICGRRFTQKGNLLRHIKL [46F_47D_49P_50I_52G_53R_54R_55F_67L_, Q9UKT9] | 2.15 | 0.908 | 1.08 | 2.66
LCCNQCGFHCTQKGNLLRHIKL [46L_47C_49N_50Q_52G_53F_54H_55C_67L_, Q9UKT9] | -2.15 | -2.61 | -1.7 | -1.96
FDCSVCGHPFTQKGNLLRHIKL [46F_47D_49S_50V_52G_53H_54P_55F_67L_, Q9UKT9] | -1.84 | -2.36 | -2.33 | -1.9
FKCDVCGAYFTQKGNLLRHIKL [46F_47K_49D_50V_52G_53A_54Y_55F_67L_, Q9UKT9] | -2.99 | -3.36 | -3.07 | -2.83
FECDVCGADFTQKGNLLRHIKL [46F_47E_49D_50V_52G_53A_54D_55F_67L_, Q9UKT9] | -3.21 | -3.19 | -1.99 | -2.31
FWCPICGRPFTQKGNLLRHIKL [46F_47W_49P_50I_52G_53R_54P_55F_67L_, Q9UKT9] | 2.01 | 0.778 | 1.24 | -0.187
FWCPQCGAKFTQKGNLLRHIKL [46F_47W_49P_50Q_52G_53A_54K_55F_67L_, Q9UKT9] | 1.29 | 2.33 | -0.101 | -0.258
FGCEICGAQFTQKGNLLRHIKL [46F_47G_49E_50I_52G_53A_54Q_55F_67L_, Q9UKT9] | 3.48 | 2.64 | 1.18 | 1.14
FCCEICGAQFTQKGNLLRHIKL [46F_47C_49E_50I_52G_53A_54Q_55F_67L_, Q9UKT9] | 3.18 | 2.58 | 2.74 | 2.27
FVCEICGAQFTQKGNLLRHIKL [46F_47V_49E_50I_52G_53A_54Q_55F_67L_, Q9UKT9] | 0.913 | 2.56 | 2.86 | 3.22
FKCEICGAQFTQKGNLLRHIKL [46F_47K_49E_50I_52G_53A_54Q_55F_67L_, Q9UKT9] | 0.105 | -2.17 | -1.89 | -0.0845
FACEICGAQFTQKGNLLRHIKL [46F_47A_49E_50I_52G_53A_54Q_55F_67L_, Q9UKT9] | 3.66 | 2.38 | 1.15 | 1.07
FNCEICGAQFTQKGNLLRHIKL [46F_47N_49E_50I_52G_53A_54Q_55F_67L_, Q9UKT9] | 2.88 | 1.44 | 0.527 | 0.564
